ChEMBL document CHEMBL3988442, “University of Dundee, Small-Polar-MMV Screening Library” (2021)
For some assays here: Measured potencies and affinities stand elsewhere.

Columns and labels:
Parameters in all cases: scale not given: direction of the effect not stated beside the values
[1] = target: Protein translocase subunit SecA (Escherichia coli (strain K12)) (UniProt P10408); test: Assay to Identify E. coli SecA ATPase Inhibitors; format: functional; details: 30 µM
[2] = target: T1, Ubiquitin-activating enzyme e1, putative (Leishmania donovani (strain BPK282A1)) (UniProt E9BSI1); test: Leishmania donovani Ubiquitin Activating Enzyme (LdE1); format: functional; details: 30 µM
T1 sequence (whole entry): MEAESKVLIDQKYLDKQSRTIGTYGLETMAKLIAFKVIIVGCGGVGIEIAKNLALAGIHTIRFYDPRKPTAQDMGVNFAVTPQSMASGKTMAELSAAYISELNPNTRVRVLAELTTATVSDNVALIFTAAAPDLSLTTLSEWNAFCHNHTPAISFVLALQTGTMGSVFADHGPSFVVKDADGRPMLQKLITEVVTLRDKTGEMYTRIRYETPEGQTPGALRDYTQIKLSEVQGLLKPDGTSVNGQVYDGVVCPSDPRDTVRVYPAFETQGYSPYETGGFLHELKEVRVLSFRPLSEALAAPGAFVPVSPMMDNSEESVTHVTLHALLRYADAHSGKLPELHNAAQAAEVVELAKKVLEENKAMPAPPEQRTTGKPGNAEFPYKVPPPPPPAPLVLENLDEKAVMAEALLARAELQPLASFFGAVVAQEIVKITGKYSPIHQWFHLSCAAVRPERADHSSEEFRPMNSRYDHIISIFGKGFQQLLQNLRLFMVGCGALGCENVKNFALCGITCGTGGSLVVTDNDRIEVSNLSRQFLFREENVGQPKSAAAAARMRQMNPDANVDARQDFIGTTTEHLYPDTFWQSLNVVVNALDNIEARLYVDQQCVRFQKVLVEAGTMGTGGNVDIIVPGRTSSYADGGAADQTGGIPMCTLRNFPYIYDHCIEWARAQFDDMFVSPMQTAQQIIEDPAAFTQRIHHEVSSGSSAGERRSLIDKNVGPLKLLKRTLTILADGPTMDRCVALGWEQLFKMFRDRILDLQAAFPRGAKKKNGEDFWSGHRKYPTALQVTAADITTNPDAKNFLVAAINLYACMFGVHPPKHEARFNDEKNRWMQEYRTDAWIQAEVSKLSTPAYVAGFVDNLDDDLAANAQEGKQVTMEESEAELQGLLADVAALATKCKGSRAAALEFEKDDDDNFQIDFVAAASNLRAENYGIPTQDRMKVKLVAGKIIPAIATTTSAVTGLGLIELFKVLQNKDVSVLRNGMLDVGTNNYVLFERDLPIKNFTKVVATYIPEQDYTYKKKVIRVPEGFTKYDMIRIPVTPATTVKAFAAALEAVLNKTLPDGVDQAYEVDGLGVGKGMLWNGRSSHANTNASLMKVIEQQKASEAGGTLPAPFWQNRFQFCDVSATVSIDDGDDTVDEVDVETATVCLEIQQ

[3] = target: AMP-activated protein kinase, AMPK (Homo sapiens) (UniProt P54646+O43741+P54619+Q9UGJ0+Q9Y478+Q13131+Q9UGI9); test: AMP-dependent Kinase enzyme assay. An in vitro enzyme assay that detects ADP turnover that is directly proportional to AMPK activity. This uses naive AMPK that is activated during the assay with MK-8722; format: functional; details: 30 µM
[4] = target: Sialic acid-binding Ig-like lectin 9 (Homo sapiens) (UniProt Q9Y336); test: Hs-Siglec9 ALPHAscreen SOP 20170721; details: 10 µM
[5] = system: Trypanosoma cruzi; test: Trypanosoma cruzi phosphomannomutase and mannose-1-phosphate guanylyltransferase assay; format: functional; details: 10 µM
[6] = target: T2, Arginase-2, mitochondrial (Homo sapiens) (UniProt P78540); test: in vitro enzyme assay to detect the production of urea directly proportional to the activity of Arginase II; format: functional; details: 33.3 µM; also: in the data most compounds retested in dose-response had high values
T2 sequence (whole entry): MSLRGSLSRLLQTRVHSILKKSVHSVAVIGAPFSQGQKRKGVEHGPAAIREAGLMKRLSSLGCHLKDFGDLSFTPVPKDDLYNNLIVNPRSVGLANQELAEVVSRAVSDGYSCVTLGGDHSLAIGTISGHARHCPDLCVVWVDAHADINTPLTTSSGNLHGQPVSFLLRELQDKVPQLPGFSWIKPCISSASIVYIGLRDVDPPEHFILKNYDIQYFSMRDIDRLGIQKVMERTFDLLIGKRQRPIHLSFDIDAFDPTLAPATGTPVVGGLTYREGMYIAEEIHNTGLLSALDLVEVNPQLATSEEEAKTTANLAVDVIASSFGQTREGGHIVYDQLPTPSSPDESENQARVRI

[7] = target: T3, Proteasome subunit beta (Trypanosoma cruzi) (UniProt O96673); test: Trypanosoma cruzi proteasome chymotrypsin-like activity (TcProtChymo) assay.; also: in the data most compounds retested in dose-response had high values; format: functional; details: 9.37 µM
T3 sequence (whole entry): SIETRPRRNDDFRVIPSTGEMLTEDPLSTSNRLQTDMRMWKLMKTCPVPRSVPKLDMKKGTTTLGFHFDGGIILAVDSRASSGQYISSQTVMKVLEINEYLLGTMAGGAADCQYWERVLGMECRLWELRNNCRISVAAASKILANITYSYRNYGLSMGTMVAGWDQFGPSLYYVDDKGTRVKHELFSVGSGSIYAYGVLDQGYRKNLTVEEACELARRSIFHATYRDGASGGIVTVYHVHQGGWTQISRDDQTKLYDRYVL

[8] = organism: Homo sapiens; test: To identify inhibition of the IFN signalling (Jak-Stat) pathway via expression of an eGFP reporter gene under the control of an IFN-stimulated response element (ISRE) containing MxA promoter.; format: functional; details: 30 µM
[9] = target: T4, Tyrosyl-tRNA synthetase, putative (Trypanosoma cruzi (strain CL Brener)) (UniProt Q4DSP6); test: Trypanosoma cruzi tyrosyl tRNA synthetase (TcYRS) _High Tyrosine SOP; format: functional; details: 30 µM; also: in the data most compounds retested in dose-response had high values
T4 sequence (whole entry): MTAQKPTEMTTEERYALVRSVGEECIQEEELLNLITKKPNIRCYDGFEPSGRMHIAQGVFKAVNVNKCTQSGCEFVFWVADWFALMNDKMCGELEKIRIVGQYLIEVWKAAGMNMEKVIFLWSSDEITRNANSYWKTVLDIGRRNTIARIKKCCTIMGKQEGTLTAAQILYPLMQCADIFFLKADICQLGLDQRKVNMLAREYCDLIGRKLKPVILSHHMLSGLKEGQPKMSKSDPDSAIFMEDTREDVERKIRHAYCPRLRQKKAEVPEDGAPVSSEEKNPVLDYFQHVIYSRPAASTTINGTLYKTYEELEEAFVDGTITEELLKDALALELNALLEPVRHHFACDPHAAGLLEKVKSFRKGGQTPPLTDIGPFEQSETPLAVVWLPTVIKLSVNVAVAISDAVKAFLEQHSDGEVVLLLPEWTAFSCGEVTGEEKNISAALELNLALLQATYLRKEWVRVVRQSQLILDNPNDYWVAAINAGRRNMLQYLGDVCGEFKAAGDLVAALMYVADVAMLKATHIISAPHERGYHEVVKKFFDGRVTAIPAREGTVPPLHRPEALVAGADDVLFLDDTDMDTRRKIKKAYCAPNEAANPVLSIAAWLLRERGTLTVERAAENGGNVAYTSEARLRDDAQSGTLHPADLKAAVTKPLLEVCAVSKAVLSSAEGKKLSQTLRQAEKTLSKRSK

[10] = target: T4, Tyrosyl-tRNA synthetase, putative (Trypanosoma cruzi (strain CL Brener)); test: Trypanosoma cruzi tyrosyl tRNA synthetase (TcYRS) SOP; format: functional; details: 30 µM
[11] = target: Chromo domain-containing protein 1 (Saccharomyces cerevisiae (strain ATCC 204508 / S288c) (Baker's yeast)) (UniProt P32657); test: ScCHD-1 Enzyme Inhibition Assay; format: functional; details: 30 µM; also: in the data most compounds retested in dose-response had high values
Sequence of Chromo domain-containing protein 1 (Saccharomyces cerevisiae (strain ATCC 204508 / S288c) (Baker's yeast)) (P32657 whole entry, the tested form may be a part): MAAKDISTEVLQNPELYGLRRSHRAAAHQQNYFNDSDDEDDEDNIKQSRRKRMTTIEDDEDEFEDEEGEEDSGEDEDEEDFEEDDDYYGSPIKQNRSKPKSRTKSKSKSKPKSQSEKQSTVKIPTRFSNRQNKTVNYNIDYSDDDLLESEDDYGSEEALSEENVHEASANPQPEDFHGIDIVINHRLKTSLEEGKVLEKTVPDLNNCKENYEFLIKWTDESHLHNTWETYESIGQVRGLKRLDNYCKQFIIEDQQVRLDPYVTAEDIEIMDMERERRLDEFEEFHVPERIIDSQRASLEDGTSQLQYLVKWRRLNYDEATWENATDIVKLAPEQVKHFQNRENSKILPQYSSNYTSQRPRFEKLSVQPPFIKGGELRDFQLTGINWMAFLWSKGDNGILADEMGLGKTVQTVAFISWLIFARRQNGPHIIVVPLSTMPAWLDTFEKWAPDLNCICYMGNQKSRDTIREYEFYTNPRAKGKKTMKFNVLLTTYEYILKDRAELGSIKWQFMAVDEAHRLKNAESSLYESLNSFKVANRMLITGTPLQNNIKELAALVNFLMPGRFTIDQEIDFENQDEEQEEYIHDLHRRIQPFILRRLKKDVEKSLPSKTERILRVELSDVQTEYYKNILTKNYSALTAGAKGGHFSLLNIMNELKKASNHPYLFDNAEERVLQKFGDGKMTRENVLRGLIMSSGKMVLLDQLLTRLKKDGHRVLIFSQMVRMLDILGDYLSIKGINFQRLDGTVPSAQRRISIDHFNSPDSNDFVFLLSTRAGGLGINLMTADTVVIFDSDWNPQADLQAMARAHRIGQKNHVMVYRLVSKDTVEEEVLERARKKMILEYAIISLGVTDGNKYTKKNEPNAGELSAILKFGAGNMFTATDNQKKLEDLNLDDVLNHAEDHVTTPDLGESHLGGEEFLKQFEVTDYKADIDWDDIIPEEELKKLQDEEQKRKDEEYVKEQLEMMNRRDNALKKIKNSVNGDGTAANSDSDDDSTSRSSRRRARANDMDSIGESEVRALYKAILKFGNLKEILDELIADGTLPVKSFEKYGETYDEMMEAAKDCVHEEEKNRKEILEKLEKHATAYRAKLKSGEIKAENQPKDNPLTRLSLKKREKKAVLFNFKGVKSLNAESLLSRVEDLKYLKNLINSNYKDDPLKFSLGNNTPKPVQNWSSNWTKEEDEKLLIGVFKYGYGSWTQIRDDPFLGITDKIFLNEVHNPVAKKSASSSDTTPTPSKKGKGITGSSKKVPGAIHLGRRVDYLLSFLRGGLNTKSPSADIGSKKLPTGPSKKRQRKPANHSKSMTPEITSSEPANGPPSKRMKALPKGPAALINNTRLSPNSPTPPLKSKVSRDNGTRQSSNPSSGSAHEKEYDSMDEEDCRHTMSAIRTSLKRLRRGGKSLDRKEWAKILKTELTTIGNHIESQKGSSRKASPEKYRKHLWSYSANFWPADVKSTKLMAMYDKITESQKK

Sequence of Sialic acid-binding Ig-like lectin 9 (Homo sapiens) (Q9Y336 whole entry): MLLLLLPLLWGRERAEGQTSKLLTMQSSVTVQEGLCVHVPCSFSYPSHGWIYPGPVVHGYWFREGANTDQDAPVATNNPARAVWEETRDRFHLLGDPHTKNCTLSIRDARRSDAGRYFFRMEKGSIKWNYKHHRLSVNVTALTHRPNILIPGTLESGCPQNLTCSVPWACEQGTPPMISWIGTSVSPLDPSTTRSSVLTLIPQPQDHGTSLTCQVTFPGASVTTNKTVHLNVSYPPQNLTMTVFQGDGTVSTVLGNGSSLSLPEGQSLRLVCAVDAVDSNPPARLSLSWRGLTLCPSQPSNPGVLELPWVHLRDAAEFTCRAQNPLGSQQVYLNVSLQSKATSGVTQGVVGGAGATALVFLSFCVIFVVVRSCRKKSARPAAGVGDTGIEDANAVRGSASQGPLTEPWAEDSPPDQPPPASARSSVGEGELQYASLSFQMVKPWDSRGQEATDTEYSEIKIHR
Sequence of Protein translocase subunit SecA (Escherichia coli (strain K12)) (P10408 whole entry): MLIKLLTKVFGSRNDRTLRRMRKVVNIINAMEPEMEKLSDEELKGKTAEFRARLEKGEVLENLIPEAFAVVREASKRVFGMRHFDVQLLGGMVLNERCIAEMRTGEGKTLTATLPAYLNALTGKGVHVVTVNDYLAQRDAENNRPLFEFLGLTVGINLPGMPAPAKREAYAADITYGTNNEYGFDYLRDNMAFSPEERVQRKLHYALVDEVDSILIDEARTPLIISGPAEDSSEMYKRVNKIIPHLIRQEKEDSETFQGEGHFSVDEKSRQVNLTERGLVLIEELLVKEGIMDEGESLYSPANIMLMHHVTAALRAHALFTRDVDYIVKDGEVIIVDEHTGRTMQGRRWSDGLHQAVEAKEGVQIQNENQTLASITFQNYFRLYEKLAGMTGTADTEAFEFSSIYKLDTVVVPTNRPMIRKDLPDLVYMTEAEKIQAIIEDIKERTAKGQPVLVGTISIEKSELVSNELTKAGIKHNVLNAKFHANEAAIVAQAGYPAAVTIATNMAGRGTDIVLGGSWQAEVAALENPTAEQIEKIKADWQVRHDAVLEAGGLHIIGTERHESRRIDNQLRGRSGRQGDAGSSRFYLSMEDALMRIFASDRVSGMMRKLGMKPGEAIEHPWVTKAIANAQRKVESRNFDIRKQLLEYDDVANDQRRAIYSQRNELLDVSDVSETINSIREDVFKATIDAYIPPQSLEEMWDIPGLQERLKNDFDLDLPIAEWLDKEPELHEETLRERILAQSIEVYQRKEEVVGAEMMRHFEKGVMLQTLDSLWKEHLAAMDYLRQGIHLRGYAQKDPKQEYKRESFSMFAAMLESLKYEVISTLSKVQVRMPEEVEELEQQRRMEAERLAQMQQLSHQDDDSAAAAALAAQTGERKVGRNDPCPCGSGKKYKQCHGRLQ

Row | Structure (SMILES) | Percent Effect [1] [%] | Percent Effect [2] [%] | Percent Effect [3] [%] | Percent Effect [4] [%] | Percent Effect [5] [%] | Percent Effect [6] [%] | Percent Effect [7] [%] | Percent Effect [8] [%] | Percent Effect [9] [%] | Percent Effect [10] [%] | Percent Effect [11] [%]
1 | COCC(=O)N1CCC(c2nccn2CC2CC2)CC1 | 0.53 | 10.8 | -6.45 | 8.36 | 5.41 | 8.57 | 19.8 | -2.14 | 6.88 | 19.5 | -2.23
2 | CN(C)c1ncc(-c2cc(C(=O)O)n(CC3CC3)c2)cn1 | -1.6 | -2.7 | 5.47 | -3.4 | 1.95 | -0.833 | 7.69 | 7.22 | 5.94 | -3.66 | -8.88
3 | CN(C)S(=O)(=O)N1CCC[C@]2(C[C@@H](Oc3ccccn3)CO2)C1 | -0.984 | 7.79 | 2.82 | 5.42 | -4.63 | -5.81 | 9.75 | 5 | -1.06 | 6.41 | -6.01
4 | COCC1COCCC12CCN(C(=O)CCOc1ccccc1)CC2 (configuration not stated) | -3.35 | 2.7 | 0.684 | -3.94 | 8.2 | -2.5 | 6 | -0.428 | 8.91 | 6.1 | 1.14
5 | COC(=O)C(C)(C)NC(=O)C1CC(=O)N(C2CCCC2)C1 (configuration not stated) | -0.563 | 11 | -0.48 | 5.96 | 3.17 | -2.79 | 9.85 | 26.3 | 11.5 | 25.9 | -1.54
6 | COc1c(C2CCCN2C(=O)c2ccnc(N(C)C)c2)c(C)nn1C (configuration not stated) | -4.71 | 5.2 | 4.01 | 13.2 | -4.21 | 2.74 | 5.58 | 14 | 4.76 | 7.06 | -20
7 | CC(=O)Nc1nc(C(=O)N2CCCC2c2ccccc2C)cs1 (configuration not stated) | -3.82 | 10.4 | 8.63 | 1.33 | -8.24 | 4.27 | 3.21 | 31.4 | 5.83 | 9.76 | -5.39
8 | c1csc(N2CCCN(Cc3nc(C4CC4)no3)CC2)n1 | -5.91 | 10.4 | -4.1 | 9.22 | -0.749 | -2.49 | -1.18 | 19 | 5.83 | 14.6 | 5.76
9 | COCCc1noc(CN(C)C(=O)c2cccc(N3CCCC3=O)c2)n1 | -2.59 | -2.53 | 0.707 | 3.91 | -1.23 | -0.38 | -0.246 | -3.22 | -0.493 | -3.8 | -1.74
10 | COc1cccc(CN2CCOC(Cn3nc(C)cc3C)C2)c1 (configuration not stated) | -1.25 | 2.7 | 25.1 | -0.918 | -4.88 | 1.67 | 18.2 | -11.1 | 7.92 | 15.8 | 8.67
11 | Cc1nn(C)c(C)c1C1CCCN1Cc1nc(C2CC2)no1 (configuration not stated) | -2.91 | 16.2 | 0.977 | -3.54 | 6.22 | -0.924 | 15.6 | 16.5 | 5.94 | 18.3 | -7.69
12 | Cc1cc(C)n(CC2CN(Cc3cccc(C(N)=O)c3)CCO2)n1 (configuration not stated) | -2.43 | 16.2 | 8.27 | -0.119 | 4.69 | 8.75 | 20.7 | 18.8 | 7.92 | 20.7 | 97.6
13 | Cc1cccc(CNCc2c(C)nn(C)c2N2CCOCC2)n1 | 0.786 | 8.22 | 4.7 | 2.65 | 5.09 | 13.2 | 19.3 | -6.96 | 8.6 | 15 | -6.04
14 | Cc1cnccc1N1CCCN(C(=O)CCCS(N)(=O)=O)CC1 | -2.12 | 5.48 | 6.21 | 1.68 | 1.37 | 15.4 | 8.87 | -6.07 | 2.15 | 12.5 | 0.551
15 | O=C(NCC(O)CN1CCc2ccccc2C1)Nc1cccnc1 (configuration not stated) | -4.38 | 13 | 3.15 | 3.21 | 0.294 | 3.58 | 11.2 | 14.5 | 1.91 | -25.9 | -11.5
16 | COc1ncccc1CNc1cc(N2CCCC2CO)ncn1 (configuration not stated) | -1.73 | 2.6 | -6.5 | 5.75 | 3.75 | -8.54 | 13.3 | 20.9 | 3.88 | 12.2 | -10.4
17 | CN1CCN(c2ncccc2CNc2ncccc2C#N)CC1 | -5.21 | 8.11 | -1.66 | 20.8 | -2.44 | 3.72 | 3.86 | -10.1 | 4.3 | 13.6 | -4.55
18 | CN(C)Cc1nc(C(C)(C)NC(=O)C2CC(=O)N(CC3CC3)C2)no1 (configuration not stated) | -8.14 | 5.41 | 0.168 | 2.33 | -3.44 | 3.14 | -3.77 | 22.2 | 1.98 | 1.22 | 4.96
19 | CN(Cc1ccon1)C(=O)C1CC(=O)N(Cc2ccncc2)C1 (configuration not stated) | -6.1 | 5.41 | -1.61 | 13.8 | -0.684 | 0.248 | 2.66 | 14.7 | 5.38 | 8.64 | -4.6
20 | Cn1cc(CN2CCOC3(CCCN(C(=O)c4ccco4)C3)C2)cn1 (configuration not stated) | -4.16 | 13 | -1.39 | 4.5 | 8.95 | -8.28 | 5.49 | 1.45 | 3.23 | 8.64 | -6.46
21 | Cc1noc(C)c1-c1cnc(CC2CCN(C(=O)c3cc[nH]n3)C2)cn1 (configuration not stated) | -0.461 | 9.46 | 11.7 | -4.31 | -2.37 | -2.09 | 7.02 | 3.9 | 8.6 | 14.3 | -9.57
22 | CCN1CCN(C2CCN(Cc3c(C)noc3C)CC2)C1=O | -8.32 | 15.2 | -5.02 | 13.7 | 4.44 | -0.38 | 6.8 | 3.4 | 6.4 | 16.5 | -7.48
